Only some compounds are listed: those with a hit (about 9.2% of all), similar ones and a draw of the others.
NPC1 promoter act: NPC1 promoter activation; Huh7 NPC1 promoter luciferase reporter, 24 h; Potency, µM (doses to about 9.22 µM), actives largely listed as activators; hit rate 2.4% among 320,000; AID 485313; further: nearly all actives have a fitted effect of over 60% in size
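Readout is luciferase luminescence, reflecting NPC1 promoter activation in stably transfected Huh7 cells after 24 h compound exposure at 37 °C in reduced-serum medium with 10% FBS.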
Rab9 promoter act: activators of Rab9 promoter | Huh7 Rab9 promoter-luciferase reporter, luminescence, 24 h | Potency, µM (titrated, usually from 9.22 µM), usual class: activators | hit rate 2.8% among 320,000 | AID 485297; further: nearly all actives have a fitted effect of over 60% in size
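Huh7 cells stably carrying a Rab9 promoter-luciferase reporter, 1500 cells per well in OP-MEM I with 10% FBS, treated with compound 24 hours at 37C. Luciferase activity read by luminescence after 10 minutes with Amplite reagent.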
ELG1 DNA repair: inhibitors of ELG1-dependent DNA repair in HEK293T cells; HEK293T ELG1-luciferase reporter, luminescence, 16 h; DNA damage induced by 5-fluorouridine; Potency, µM (top dose mostly 46.1 µM), hits mostly inhibitors; hit rate 2.3% among 330,000; AID 504467; further: nearly all actives have a fitted effect of over 55% in size
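Cells (2,000 per well) received 5-fluorouridine plus test compound or DMSO and were incubated 16 hr at 37 °C, 5% CO2. Luciferase activity was read by luminescence 30 min after ONE-Glo addition; signal suppression marked inhibition of damage-induced ELG1 function.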
ELG1 genotox: inducers of genotoxicity in HEK293T ELG1-luciferase cells. hit rate 1.3% among 330,000. Potency, µM (titrated, usually from 46 µM), hits mostly activators. HEK293T ELG1-luciferase reporter, luminescence, 16 h; further: nearly all actives have a fitted effect of over 60% in size
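HEK293T cells expressing luciferase-tagged ELG1 were exposed to compound or DMSO vehicle for 16 hr at 37 °C and 5% CO2. Luciferase activity was then measured with ONE-Glo after 30 min at room temperature.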
FLuc counter: firefly luciferase modulation, counter-screen for miR-21 project | AID 588342 | hit rate 6.9% among 360,000 | purified FLuc, Km substrates, luminescence inhibition | P08659 | Potency, µM (titrated, usually from 57.5 µM), most hits filed as inhibitors; further: nearly all actives have a fitted effect of over 55% in size
Target sequence (P08659 whole entry, looked up): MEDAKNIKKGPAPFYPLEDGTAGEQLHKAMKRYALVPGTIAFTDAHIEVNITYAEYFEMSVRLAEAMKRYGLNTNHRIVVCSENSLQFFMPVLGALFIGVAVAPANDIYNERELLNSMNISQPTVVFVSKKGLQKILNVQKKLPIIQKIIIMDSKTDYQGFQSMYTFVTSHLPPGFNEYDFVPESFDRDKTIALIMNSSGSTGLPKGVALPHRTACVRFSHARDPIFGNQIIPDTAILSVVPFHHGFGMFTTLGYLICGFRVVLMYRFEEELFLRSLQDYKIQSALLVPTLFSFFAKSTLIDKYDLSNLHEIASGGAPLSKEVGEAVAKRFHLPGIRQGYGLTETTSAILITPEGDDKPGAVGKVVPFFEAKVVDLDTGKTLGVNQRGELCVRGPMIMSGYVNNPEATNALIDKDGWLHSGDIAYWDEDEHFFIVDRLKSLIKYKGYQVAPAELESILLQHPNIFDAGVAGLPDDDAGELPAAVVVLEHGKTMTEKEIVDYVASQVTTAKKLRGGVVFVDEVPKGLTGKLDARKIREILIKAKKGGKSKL
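Purified P. pyralis luciferase (10nM final) with 10uM D-luciferin and 10uM ATP (Km levels) in 50mM Tris acetate pH 7.5, 10mM Mg acetate, 0.01% Tween-20, 0.05% BSA; qHTS 6-point titration, ~60 µM downward; luminescence read.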
SMN2 splice up: increases expression of the SMN2 splice variant; Potency, µM (top dose mostly 46.1 µM), actives largely listed as activators; hit rate 2.8% among 210,000; HEK293 SMN2-luciferase splicing reporter, luminescence, 30-36 h; AID 1458; further: nearly all actives have a fitted effect of over 55% in size
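HEK293 cells carry an SMN2 minigene-luciferase reporter in which exon 7 inclusion puts luciferase in frame. Cells were seeded at 2000 cells/well, attached for 10-12 hours, then exposed to compounds for 30-36 hours at 37C before ONE-Glo luminescence.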
A number is an active result; n = inactive; u = inconclusive; x = no result shown; [ ] = dose if it differs, or a comment. The call rests on the fitted dose curve; in most records, active means well fitted curve in the direction sought with a large enough effect; inconclusive means small, poorly fitted or top-dose-only effect, or another doubt; inactive means no such curve, though single readings can be large; an effect the other way counts as inactive or inconclusive.

SMILES	NPC1 promoter act	Rab9 promoter act	ELG1 DNA repair	ELG1 genotox	FLuc counter	SMN2 splice up
Cc1ccc(NC(=O)c2cn(CCC#N)nc2-c2ccc3c(c2)OCCO3)c([N+](=O)[O-])c1	n	n	18.4µM	n	n	n
CCCn1c(C(=O)c2ccccc2)nc2ccccc21	n	n	n	n	n	n
COc1ccc(NC(=O)O/N=C/c2ccccc2)cc1	3.5µM	u	u	u	9.5µM	x
CN(CC1COc2ccccc2O1)c1nc(-c2cccnc2)nc2ccccc12 (stereo unspecified)	n	n	16µM	n	n	n
O=C(Cl)c1ccccc1F	x	x	x	x	x	n
O=c1[nH]c(=S)[nH]c(O)c1N=Nc1ccc(S(=O)(=O)N2CCOCC2)cc1	n	n	u	n	n	x
Oc1cc(Cl)cc(Cl)c1	x	x	x	x	x	n
CCC(=NCc1cc(OC)cc(OC)c1)c1c(O)n(C2CCCCC2)c(=O)[nH]c1=O	n	n	16.4µM	n	n	x
CCCCn1c(O)c(C(CC)=NCc2cc(OC)cc(OC)c2)c(=O)[nH]c1=O	n	n	16.4µM	n	n	n
O=C(Oc1ccc2cc(Br)ccc2c1)N1CCCCCC1	u	4µM	u	23µM	6.7µM	u
O=c1[nH]c(=S)[nH]c(O)c1N=Nc1ccc2c(c1)OCCO2	u	2.5µM	u	u	0.85µM	x
Oc1cc2c(cc1O)[C@H]1c3ccccc3CN[C@H]1CC2	x	x	x	x	x	n
CCCCC[CH2][Hg][S]C1=C2N=CNC2NC(N)=N1 (stereo unspecified)	x	x	x	x	x	n[9.22 µM]
CC[C@@]1(O)C(=O)OCc2c1cc1n(c2=O)Cc2cc3cc(O)ccc3nc2-1	x	x	x	x	x	n
CC(=O)c1ccc(NC(=O)c2cc(CC(C)C)on2)cc1	n	n	u	18µM	u	n
Cc1cccc(OCC(=O)N2CCN(Cc3ccncc3)CC2)c1	n	n	n	n	n	n
O=C(NCc1cc(C(F)(F)F)ccc1Cl)c1cccc2c1C(=O)c1ccc(Cl)cc1S2(=O)=O	x	x	u	n	x	x
COC(=O)C1=C(c2ccccc2OCc2ccccc2)C[C@@H]2CC[C@H]1N2C(=O)NCc1ccc(N(C)C)cc1	n	n	16µM	n	n	x
Cc1ccc(-c2nn3c(C)nnc3c3ccccc23)cc1S(=O)(=O)NCCO	n	n	u	u	n	u
O=C(CCn1c(=O)oc2ccccc21)N1CCN(C(c2ccccc2)c2ccccc2)CC1	n	n	13µM	n	n	n
Cn1c(NN=O)nc2ccccc21	n	n	u	u	24µM	x
Oc1ccc(Cl)cc1Cl	x	x	x	x	x	n
COc1ccc([N+](=O)[O-])cc1N=Cc1c(O)n(CCc2ccccc2)c(=O)n(C(C)C)c1=O	n	n	16µM	n	n	n
O=C(Cc1ccccc1)OCC(=O)c1ccc(F)cc1	x	x	u	n	x	x
COc1ccc(/C=C2/C(=O)NC(=O)N(c3ccc(C)c(C)c3)C2=O)cc1CN1C(=O)c2ccccc2C1=O	n	n	n	n	n	n
Cc1ccc(C(C)C)c(OCC(=O)N2CCN(Cc3nc4cc([N+](=O)[O-])ccc4n3C)CC2)c1	n	n	21µM	n	n	n
O=C(O)C[SH+]CC(=O)O.O=C(O)C[SH+]CC(=O)O.[Cu]	x	x	x	x	x	n[9.22 µM]
COc1ccc(CCn2c(O)c(C=Nc3ccccc3F)c(=O)[nH]c2=O)cc1OC	n	n	n	n	n	x
CC(C)COP(=O)(OCC(C)C)C(Nc1ccccc1)c1ccccc1 (stereo unspecified)	n	n	u	n	n	x

High-throughput results as filed in PubChem.
